Test results taken from ChEMBL document CHEMBL1201862, “PubChem BioAssay data set” (2004).
Screen size: about 44,000 sequences; about 4,100 (9.3%) were called active. No stated cut-off is given here; in the data, active = GI50 up to about 1.1 µM and inactive = higher. What follows is part of a selection rich in actives, with near analogues and random picks from the rest. Potency and affinity values are given separately.

Each substance was assayed on MDA-MB-435.

Row | Substance | GI50 [µM]
1 | [Bis(aminomethyl)tetramethylenesilane]dichloropaltinum(II), CHEMBL2146205 | 3.51
2 | [Bis(aminomethyl)tetramethylenesilane]tetrachloropaltinum(IV), CHEMBL2146189 | 9.02
3 | CISPLATIN, CHEMBL11359 | 5.96
4 | [Bis(aminomethyl)pentamethylenesilane]dichloropaltinum(II), CHEMBL2146202 | 1.31
5 | [Bis(aminomethyl)pentamethylenesilane]tetrachloropaltinum(IV), CHEMBL2146204 | 0.438
6 | [Bis(aminomethyl)dimethylsilane]tetrachloroplatinum(IV), CHEMBL2146190 | 13.9
